PNC inhibitor = blocks assembly of the perinucleolar compartment. 140,000 tested, 3.1% active. AID 2417. activity change (PNC), negative = inhibition, % at 10 µM. PC3M PTB-GFP, PNC prevalence imaging, 16 h; hits give low values;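 active = readout at or below -70, meaning at least 70% loss of cells showing the perinucleolar compartment, a nuclear body marking cancer cells; inconclusive = readout between -30 and a set limit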;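 note: plate controls were DMSO wells for no effect and camptothecin positive control wells for full effect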
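PC3M cells stably expressing PTB-GFP, 750–1000 cells/well, treated 16 h at 37 °C with compound (23 nl of library stock), in duplicate. After paraformaldehyde fixation and Hoechst stain, imaged at 20x; PNC prevalence scored by image analysis.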
HPGD block = blocks human HPGD enzyme activity; P15428; purified HPGD, NADH fluorescence kinetic, PGE2 substrate; Potency, µM, inactives show at the top dose activity change, negative = inhibition, most hits filed as inhibitors; 150,000 tested, 4.3% active; AID 894; note: potency is the fitted concentration of half-maximal effect
Target sequence (P15428 whole entry, looked up): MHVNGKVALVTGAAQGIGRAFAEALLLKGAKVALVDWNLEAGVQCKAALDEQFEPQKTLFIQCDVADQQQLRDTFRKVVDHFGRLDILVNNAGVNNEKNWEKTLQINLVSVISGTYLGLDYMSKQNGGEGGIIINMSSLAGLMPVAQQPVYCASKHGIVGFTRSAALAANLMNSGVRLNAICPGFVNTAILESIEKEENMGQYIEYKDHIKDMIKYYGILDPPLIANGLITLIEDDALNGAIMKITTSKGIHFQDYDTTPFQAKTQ
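NADH formation kinetics: reaction with 30 uM PGE2 and 1 mM NAD+ (final), 20 nM enzyme, Tris-HCl pH 8 with Tween 20, after 15 min compound preincubation at room temperature. Fluorescence change, last versus first of five reads.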
ALDH1A1 inh = blocks purified human ALDH1A1 activity | Purified ALDH1A1, NADH fluorescence, propionaldehyde substrate | Potency, µM (highest dose often 75.3 µM), for inactives: at the highest dose activity, negative = inhibition, hits mostly inhibitors | 220,000 tested, 7.3% active | AID 1030;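 note: potency is the fitted concentration of half-maximal effect; plate controls were no enzyme wells and a reference inhibitor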
Numbers without * were called inactive; ? = inconclusive; nt = no result given; [ ] = remark or other dose. Rows were chosen to be rich in hits. Some 11% of all compounds tested hit in one or more screens of this group. Unless noted, calls come from the whole dose curve; as a rule, active = well fitted inhibition curve with a large enough effect (not every such curve was filed as active); inconclusive = small, poorly fitted or top-dose-only effect, or another doubt; inactive = no such curve, though single readings can be large or run the other way. Unless noted, % is set by controls: 0 for no effect and ±100 for the full control effect.

SMILES	PNC inhibitor	HPGD block	ALDH1A1 inh
Nc1cccnc1Sc1ccc([N+](=O)[O-])cn1	23	10µM*	?
N#Cc1cn(Cc2cccc(Cl)c2)c2ccccc12	-103*	-21%	?
O=C(NCc1cccs1)C1CC(=O)N(c2ccc(Cl)cc2)C1 (centres undefined)	nt	nt	-1%
COc1ccc(NC(=O)N2CCCc3cccc(C)c32)cc1	nt	nt	-4%
Cc1nc(SCC(=O)OCc2ccccc2)c(C#N)c(-c2ccccc2)c1C(=O)Nc1ccccc1	8	-14%	20µM*
CNCCNS(=O)(=O)c1cccc2cnccc12	nt	-9%	-3%
CC1(C)CC(=O)C=C(N=CC2=C(O)CC(C)(C)CC2=O)C1	?	-14%	8.9µM*
COC(=O)c1cc(NC(=O)Cn2c(=O)cnc3ccccc32)cc(C(=O)OC)c1	?	-19%	0.35µM*
Cc1cc(NC(=O)c2cccc(Oc3ccccc3)c2)n[nH]1	nt	nt	-6%
CC(=O)[C@H]1CC[C@H]2C3CC=C4C[C@@H](O)CC[C@]4(C)C3CC[C@]12C (some centres undefined)	nt	nt	6%
O=c1[nH]c(SCc2n[nH]c(=S)n2-c2ccccc2)nc2ccccc12	-9	-24%	5%
Cc1ccc(Cn2c(NCCc3ccccc3)nc3c2c(=O)n(C)c(=O)n3C)cc1	?	-15%	-3%
Cc1ccc(NC(=O)CCC(=O)OCc2ccc(Br)cc2)cc1	-5	-6%	0%
COc1ccc(/C=C2/N=C(SC)NC2=O)cc1OC	nt	nt	-10%
CCCCc1ccc(/C=C2\C(=O)ON=C2c2ccccc2)s1	-19	-6%	-4%
COC(=O)c1[nH]c2c(c1C)C(=O)CC(c1cccs1)C2 (centres undefined)	-85*	-7%	0%
CCOC(=O)CNC(=O)O[C@@H]1C(=O)c2cc(Br)ccc2O[C@H]1c1ccc2c(c1)OCO2	nt	-11%	10%
O=C(C[n+]1ccc(/C=N/O)cc1)NC1CCCCC1	nt	nt	10%
CC(N)(COP(=O)(O)O)C(=O)O (centres undefined)	nt	nt	6%
CCN(CC)CCCCn1c(-c2ccccc2)nc2c(Nc3ccccc3)nc(C)nc21	nt	-12%	-13%
CC(=O)NC(Cc1ccccc1)C(=O)OCC(=O)c1ccccc1 (centres undefined)	-20	2%	4%
CSc1nc(-c2ccco2)nn1S(=O)(=O)c1ccccc1	?	14µM*	14µM*
COC1=C(OC)C(=O)C(C/C=C(\C)CC/C=C(\C)CC/C=C(\C)CC/C=C(\C)CC/C=C(\C)CC/C=C(\C)CC/C=C(\C)CC/C=C(\C)CC/C=C(\C)CCC=C(C)C)=C(C)C1=O	nt	0%	4%
O=C(C1=C[C@@H](c2ccc(C(F)(F)F)cc2)C[C@@H](OCCCCO)O1)N1CCN(Cc2ccc3c(c2)OCO3)CC1	nt	nt	-4%
COc1ccc(C(C)(C)C)cc1S(=O)(=O)N1CCN(C)CC1	?	-8%	?
SMILES	PNC inhibitor	HPGD block	ALDH1A1 inh
CCOc1ccc(NC(=O)Nc2ccc3nsnc3c2)cc1	nt	nt	2%
Cc1ccccc1NC(=O)C(NC1CCCCC1)C(C)C (centres undefined)	nt	nt	-4%
COc1ccc(N2CCN(C(=O)c3ccc(C)cc3)CC2)c([N+](=O)[O-])c1	10	-26%	11µM*
O=C(Cc1ccccc1)n1nc(-c2ccco2)nc1SCc1ccccc1	?	4.5µM*	?
COC(=O)C(NC(C)=O)(Nc1ccc(C)cn1)C(F)(F)F (centres undefined)	nt	nt	-13%
Cc1ccc(-n2nc(CN3CCOCC3)c(-c3ccccc3)c2N)c(C)c1	11	-6%	-4%
COc1ccc(C(C)(C)C)cc1NC(=S)NCCN1CCOCC1	32	nt	0%
CCOC(=O)CSc1nnc(-c2cccs2)n1-c1ccccc1	5	28µM*	?
O=C(Nc1ccccc1)Nc1ccc(F)c([N+](=O)[O-])c1	2	-10%	-6%
COc1ccc(CC2(CO)CCN(Cc3cccn3-c3ccccn3)CC2)cc1	nt	nt	1%
CC(NC(=O)CCN1N=C(c2ccccc2)CCC1=O)c1ccc2c(c1)OCCO2 (centres undefined)	nt	nt	-3%
CSc1ccc(S(=O)(=O)N2CCN(Cc3ccc4c(c3)OCO4)CC2)cc1	8	-3%	14µM*
COc1ccc(C(=O)OCn2nnc3ccccc3c2=O)cc1[N+](=O)[O-]	nt	nt	-17%
Cc1nc(N2CCN(C(=O)CCC(=O)O)CC2)c2c(C)c(C)sc2n1	15	35µM*	4%
O=[N+]([O-])c1cc(S(=O)(=O)Nc2ccccc2)ccc1-n1nnc2ccccc21	-114*	-25%	?
CCOC(=O)c1cn(Cc2cccc(Cl)c2)nn1	-114*	-6%	1%

High-throughput results deposited in PubChem BioAssay by National Center for Advancing Translational Sciences (NCATS).
